# The panel holds about 79,000 compounds, 15% with a hit somewhere; the sample as a whole holds those more often. Unmarked numbers belong to inactive results. Calls of active or inactive are those of the source. No stated cut-off is given here; in the data, active means growth inhibition above about 70%; inactive means the rest.
# How the values were obtained:
# [1] = NCI Yeast Anticancer Drug Screen. Data for the rad52 strain (AID 147);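 further: 0% = growth of vehicle-treated control cultures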; conditions: S. cerevisiae rad52 mutant growth inhibition, stronger effect = higher value
# Summary of the method: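 Inhibition of yeast growth, referenced to vehicle controls, was the measured output for a strain with defective DNA damage repair.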
# [2] = NCI Yeast Anticancer Drug Screen. Data for the rad50EPP+ strain (AID 151);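 further: 0% = growth of vehicle-treated control cultures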; conditions: S. cerevisiae rad50 mutant strain, stronger effect = higher value
# Summary of the method: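 Genetically defined yeast (rad50EPP+, DNA damage repair alteration) is grown with compound, and inhibition of growth is expressed relative to vehicle-treated controls.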
# [3] = NCI Yeast Anticancer Drug Screen. Data for the mgt1 strain (AID 153); conditions: S. cerevisiae mgt1 mutant growth inhibition, stronger effect = higher value
# Summary of the method: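 In the mgt1 strain, test compounds were added and growth inhibition was determined relative to vehicle-treated controls.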
# [4] = NCI Yeast Anticancer Drug Screen. Data for the rad50 strain (AID 155);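 further: 0% = growth of vehicle-only cultures of the same strain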; conditions: S. cerevisiae rad50 strain growth inhibition, stronger effect = higher value
# Summary of the method: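 Cells are treated with compound, grown, and their growth is then scored against vehicle-only cultures of the same repair-deficient yeast strain.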
# [5] = NCI Yeast Anticancer Drug Screen. Data for the mec2-1 strain (AID 157); conditions: S. cerevisiae mec2-1 strain, stronger effect = higher value
# Summary of the method: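 Each compound was tested on mec2-1 yeast, a strain altered in DNA damage repair or cell cycle control. Growth inhibition is reported relative to vehicle.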
# [6] = NCI Yeast Anticancer Drug Screen. Data for the rad14 strain (AID 159);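 further: 0% = growth of vehicle-treated control cultures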; conditions: S. cerevisiae rad14 strain growth inhibition, stronger effect = higher value
# Summary of the method: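 Readout: yeast growth inhibition, referenced to vehicle-only cultures. Strain bears a defined alteration in DNA damage repair.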
# [7] = NCI Yeast Anticancer Drug Screen. Data for the sgs1 mgt1 strain (AID 161);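 further: 0% = growth of cultures given vehicle only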; conditions: S. cerevisiae sgs1 mgt1 strain, stronger effect = higher value
# Summary of the method: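 Inhibition of yeast growth, normalised to vehicle-treated controls, is reported for a strain bearing genetic alterations in DNA damage repair.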
# [8] = NCI Yeast Anticancer Drug Screen. Data for the cln2 rad14 strain (AID 165);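 further: 0% = growth equal to vehicle treated cultures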; conditions: S. cerevisiae cln2 rad14 strain, stronger effect = higher value
# Summary of the method: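 Test compounds were added to cln2 rad14 yeast cultures; inhibition of growth was then determined by comparison with vehicle treatment.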
# [9] = NCI Yeast Anticancer Drug Screen. Data for the bub3 strain (AID 167); conditions: S. cerevisiae bub3 mutant strain, stronger effect = higher value
# Summary of the method: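 Part of a panel of yeast mutants defective in DNA damage repair or cell cycle regulation. Each strain is grown with compound, and inhibition is calculated relative to solvent-treated cultures.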
# [10] = NCI Yeast Anticancer Drug Screen. Data for the wt2 strain (AID 169);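 further: 0% = growth of vehicle-treated yeast cultures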; conditions: S. cerevisiae wt2 strain growth inhibition, stronger effect = higher value
# Summary of the method: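 The panel's yeast strains carry defined changes in DNA repair or cell cycle genes. Each strain is grown with compound, and growth loss is scored relative to vehicle.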
# [11] = NCI Yeast Anticancer Drug Screen. Data for the mlh1 strain (AID 171);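 further: 0% = growth of vehicle-treated control cultures of the same strain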; conditions: S. cerevisiae mlh1 strain growth inhibition, stronger effect = higher value
# Summary of the method: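 Inhibition values reflect reduced yeast growth in the presence of compound, referenced to vehicle controls, using a strain chosen for its alteration in DNA repair or cell cycle control.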
# [12] = NCI Yeast Anticancer Drug Screen. Data for the sgs1 strain (AID 173);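 further: 0% = growth of vehicle-only control cultures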; conditions: S. cerevisiae sgs1 mutant, stronger effect = higher value
# Summary of the method: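 Vehicle-treated cultures served as reference for growth inhibition of a yeast strain altered in DNA damage repair or cell cycle control after compound exposure.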
# [13] = NCI Yeast Anticancer Drug Screen. Data for the mlh1 rad18 strain (AID 175); conditions: S. cerevisiae mlh1 rad18 strain growth inhibition, stronger effect = higher value
# Summary of the method: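 Inhibition values reflect reduced growth of mutant yeast versus vehicle-treated controls following compound exposure; the mutations affect DNA damage repair.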
# [14] = NCI Yeast Anticancer Drug Screen. Data for the rad18 strain (AID 177); conditions: S. cerevisiae rad18 mutant growth inhibition, stronger effect = higher value
# Summary of the method: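 Steps: expose repair-mutant yeast to compound; measure growth; express as inhibition relative to vehicle control.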
# [15] = at 5.0 µM (retest, dose inferred, filed as 0.5)
# [16] = at 50.0 µM (retest, dose inferred, filed as 5.0)
smiles,measurement,setting,value
CO[C@H](/C(C)=C/C=C/C(C)=C/c1coc(C)n1)[C@H](C)[C@H]1C[C@@H](O)[C@@]2(C)O[C@H]2/C=C/[C@@H](C)[C@@H]2C[C@@H](CC(=O)O2)C[C@H]2O[C@@H]2C(=O)O1,growth inhibition,[1]; at 1.2 µM,6%
same,growth inhibition,[1]; at 3.7 µM,-2%
same,growth inhibition,[1]; at 11.0 µM,14%
same,growth inhibition,[1]; at 33.0 µM,17%
same,growth inhibition,[1]; at 100.0 µM,93% (active)
same,growth inhibition,[2]; at 1.2 µM,-17%
same,growth inhibition,[2]; at 3.7 µM,-9%
same,growth inhibition,[2]; at 11.0 µM,-21%
same,growth inhibition,[2]; at 33.0 µM,-8%
same,growth inhibition,[2]; at 100.0 µM,-23%
same,growth inhibition,[3]; at 1.2 µM,-4%
same,growth inhibition,[3]; at 3.7 µM,-14%
same,growth inhibition,[3]; at 11.0 µM,-6%
same,growth inhibition,[3]; at 33.0 µM,24%
same,growth inhibition,[3]; at 100.0 µM,94% (active)
same,growth inhibition,[4]; at 1.2 µM,-6%
same,growth inhibition,[4]; at 3.7 µM,-15%
same,growth inhibition,[4]; [15],-9%
same,growth inhibition,[4]; at 11.0 µM,-26%
same,growth inhibition,[4]; at 33.0 µM,4%
same,growth inhibition,[4]; [16],89% (active)
same,growth inhibition,[4]; at 50.0 µM,39.1%
same,growth inhibition,[4]; at 100.0 µM,93% (active)
same,growth inhibition,[5]; at 1.2 µM,-9%
same,growth inhibition,[5]; at 3.7 µM,-5%
same,growth inhibition,[5]; [15],-9%
same,growth inhibition,[5]; at 11.0 µM,-16%
same,growth inhibition,[5]; at 33.0 µM,16%
same,growth inhibition,[5]; [16],93% (active)
same,growth inhibition,[5]; at 50.0 µM,49.2%
same,growth inhibition,[5]; at 100.0 µM,93% (active)
same,growth inhibition,[6]; at 1.2 µM,-28%
same,growth inhibition,[6]; at 3.7 µM,-17%
same,growth inhibition,[6]; at 11.0 µM,-8%
same,growth inhibition,[6]; at 33.0 µM,-8%
same,growth inhibition,[6]; at 100.0 µM,91% (active)
same,growth inhibition,[7]; [15],15%
same,growth inhibition,[7]; [16],91% (active)
same,growth inhibition,[7]; at 50.0 µM,20.6%
same,growth inhibition,[8]; [15],8%
same,growth inhibition,[8]; [16],54%
same,growth inhibition,[8]; at 50.0 µM,19.4%
same,growth inhibition,[9]; at 1.2 µM,-19%
same,growth inhibition,[9]; at 3.7 µM,-10%
same,growth inhibition,[9]; [15],37%
same,growth inhibition,[9]; at 11.0 µM,9%
same,growth inhibition,[9]; at 33.0 µM,89% (active)
same,growth inhibition,[9]; [16],95% (active)
same,growth inhibition,[9]; at 50.0 µM,83.3% (active)
same,growth inhibition,[9]; at 100.0 µM,96% (active)
same,growth inhibition,[10]; at 1.2 µM,-12%
same,growth inhibition,[10]; at 3.7 µM,-4%
same,growth inhibition,[10]; at 11.0 µM,-6%
same,growth inhibition,[10]; at 33.0 µM,81% (active)
same,growth inhibition,[10]; at 100.0 µM,92% (active)
same,growth inhibition,[11]; at 1.2 µM,10%
same,growth inhibition,[11]; at 3.7 µM,7%
same,growth inhibition,[11]; at 11.0 µM,11%
same,growth inhibition,[11]; at 33.0 µM,44%
same,growth inhibition,[11]; at 100.0 µM,94% (active)
same,growth inhibition,[12]; at 1.2 µM,1%
same,growth inhibition,[12]; at 3.7 µM,2%
same,growth inhibition,[12]; at 11.0 µM,-6%
same,growth inhibition,[12]; at 33.0 µM,8%
same,growth inhibition,[12]; at 100.0 µM,91% (active)
same,growth inhibition,[13]; [15],-9%
same,growth inhibition,[13]; [16],89% (active)
same,growth inhibition,[13]; at 50.0 µM,33.4%
same,growth inhibition,[14]; at 1.2 µM,0%
same,growth inhibition,[14]; at 3.7 µM,-12%
same,growth inhibition,[14]; at 11.0 µM,-14%
same,growth inhibition,[14]; at 33.0 µM,6%
same,growth inhibition,[14]; at 100.0 µM,92% (active)
